Sampled rows, rich in hits. Any-hit rate of the full collection: about 19%.
TDP1 cell noCPT: qHTS for Inhibitors of human tyrosyl-DNA phosphodiesterase 1 (TDP1): qHTS in cells in absence of CPT; DT40 Tdp1-/- hTDP1 cells, no CPT, ATP luminescence, 48 h; 15% of 420,000 active; AID 686978, 2013; Potency, µM (titrated, usually from 46.2 µM), for the others: top-dose activity change, negative = growth inhibition, most hits filed as inhibitors; further: potency means the concentration at half of the fitted maximal effect; nearly all actives have a fitted effect of over 55% in size
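Camptothecin absent (DMSO only). Human TDP1-complemented DT40 knockout cells, 400 cells/well, 37 °C for minimum 48 hr; ATP measured via CellTiter-Glo, 30 min dark incubation, luminescence.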
DT40 TDP1 CPT: DT40-hTDP1 cell growth loss with CPT; chicken DT40 Tdp1-/-;hTDP1 cells + 20 nM CPT, ATP luminescence, 48 h; Potency, µM (titrated, usually from 46.2 µM), for inactives: top-dose activity change, negative = growth inhibition, hits mostly inhibitors; 12% of 420,000 active; AID 686979; further: potency means the concentration at half of the fitted maximal effect; nearly all actives have a fitted effect of over 55% in size
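Chicken DT40 Tdp1-/- cells stably complemented with human TDP1 were seeded at 400 cells/well in medium containing 20 nM camptothecin, exposed to pin-transferred compounds, and grown at 37 °C for at least 48 hr. Viability was read as ATP luminescence.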
IL1B secr inh: inflammasome signaling inhibition, IL-1 beta readout | 4.7% of 360,000 active | activity change, % at 57.5 µM | THP-1 LPS/ATP IL-1B secretion, AlphaLISA, 16 h; stronger effect = lower value; in the data active means activity change below about -50%; inconclusive means mostly about -30% to -49%
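Secreted IL-1B measured by AlphaLISA bead assay after 16 h compound exposure of THP-1 cells; compounds (final up to 57.5 uM) added 1 h before LPS (250 ng/mL) and ATP (1.25 mM) stimulation; lower signal means less secretion.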
HT1080 IDH1KD tx: HT-1080 IDH1 knockdown cell toxicity (counter line) | HT-1080 IDH1 knockdown viability, ATP luminescence, 48 h | Potency, µM (top dose mostly 46.1 µM), for inactives: at the highest dose activity, negative = toxicity, actives largely listed as cytotoxic | 2% of 360,000 active;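 further: potency means the concentration at half of the fitted maximal effect; 0% = DMSO wells and -100% = cell-free medium wells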
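Viability of IDH1-knockdown HT-1080 fibrosarcoma cells was assessed by CellTiter-Glo after 48 h at 37 °C with titrated compound; concentration-effect curves were classified by fit quality and response size.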
HT1080NT lethal: kills 2HG-producing HT-1080-NT fibrosarcoma cells. Potency, µM (titrated, usually from 46.1 µM), for inactives: at the highest dose activity, negative = less viability, usual class: cytotoxic. HT-1080-NT fibrosarcoma viability, CellTiter-Glo ATP luminescence, 48 h. AID 686970. 1.6% of 360,000 active;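 further: NT is the 2HG producing partner of a matched IDH1 knockdown line; potency means the concentration at half of the fitted maximal effect; 0% = DMSO-treated cells and -100% = media-only wells without cells; nearly all actives have a fitted effect of over 55% in size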
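Luminescent CellTiter-Glo readout after 48 hours of compound exposure at 37 degrees C defined viability of HT-1080-NT cells. Activity was normalized to DMSO wells and cell-free media wells; concentration-response curves were fitted and assigned curve classes.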
ELG1 repair inh: inhibitors of ELG1-dependent DNA repair in HEK293T cells. HEK293T ELG1-luciferase reporter, luminescence, 16 h; DNA damage induced by 5-fluorouridine. Potency, µM (series often up to 46.1 µM), for inactives: at the highest dose activity change, negative = inhibition, usual class: inhibitors. 2.3% of 330,000 active; further: potency means the concentration at half of the fitted maximal effect; nearly all actives have a fitted effect of over 55% in size
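HEK293T cells expressing luciferase-tagged ELG1 (2,000/well) received 5-Fluorouridine plus compound or DMSO for 16 hr at 37 °C. Luciferase was read by ONE-Glo luminescence after 30 min at room temperature.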
* = called active by the depositor; ! = not active in a repeat; [ ] = dose if it differs, or a comment. Unless noted, the call rests on the fitted dose curve; in most records, active means well fitted curve in the direction sought with a large enough effect; inconclusive means small, poorly fitted or top-dose-only effect, or another doubt; inactive means no such curve, though single readings can be large; an effect the other way counts as inactive or inconclusive. Unless noted, on the % scale 0 is the no-effect control and ±100 the full control effect.

Results for O=C(N[C@H](CO)[C@H](O)c1ccc([N+](=O)[O-])cc1)C(Cl)Cl ?
TDP1 cell noCPT: 11µM*; DT40 TDP1 CPT: 7.5µM*!; IL1B secr inh: 4; HT1080 IDH1KD tx: 10%; HT1080NT lethal: 4%

How did CCOc1ccc(N2CC(C(=O)Nc3nnc(C4CCCCC4)s3)CC2=O)cc1 (centres undefined) do in these assays?
TDP1 cell noCPT: inconclusive; DT40 TDP1 CPT: inconclusive; IL1B secr inh: 19; HT1080 IDH1KD tx: 13%; HT1080NT lethal: 16%; ELG1 repair inh: -4%

How did Cc1ccc(S(=O)(=O)Cc2cc(F)c([N+](=O)[O-])cc2[N+](=O)[O-])cc1 do in these assays?
TDP1 cell noCPT: 2.9µM*; DT40 TDP1 CPT: 3.7µM*; IL1B secr inh: -92*; HT1080 IDH1KD tx: 6.5µM*; HT1080NT lethal: 2.9µM*; ELG1 repair inh: 16µM*

How did COC(=O)c1ccccc1SC1CC(=O)N(c2ccccc2)C1=O (centres undefined) do in these assays?
TDP1 cell noCPT: -26%; DT40 TDP1 CPT: inconclusive; IL1B secr inh: 7; HT1080 IDH1KD tx: 12%; HT1080NT lethal: 10%; ELG1 repair inh: 11%

How did COc1ccc(N2CC(NC(=O)C3CC3)CC2=O)cc1 (centres undefined) do in these assays?
TDP1 cell noCPT: -12%; DT40 TDP1 CPT: 14%

What do the screens show for `Cc1ccc2nc(Nc3ccc(C)c(C)c3)c3nncn3c2c1`?
TDP1 cell noCPT: 21µM*; DT40 TDP1 CPT: inconclusive; IL1B secr inh: -6; HT1080 IDH1KD tx: 25%; HT1080NT lethal: 7%; ELG1 repair inh: -4%

What do the screens show for `CCOc1ccc(C(=O)Nc2ccc(N3CCCC3)cc2)cc1`?
TDP1 cell noCPT: -23%; DT40 TDP1 CPT: -30%; IL1B secr inh: -12; HT1080 IDH1KD tx: -4%; HT1080NT lethal: -1%; ELG1 repair inh: inconclusive

How did O=C(Nc1cccc2ccccc12)N1CC=C(c2ccccc2)CC1 do in these assays?
TDP1 cell noCPT: inconclusive; DT40 TDP1 CPT: inconclusive; IL1B secr inh: 17; HT1080 IDH1KD tx: inconclusive; HT1080NT lethal: -1%; ELG1 repair inh: 0%

What do the screens show for `CCOc1ccc(S(=O)(=O)c2cn(Cc3ccccc3C)c3ccc(OC)cc3c2=O)cc1`?
TDP1 cell noCPT: 12µM*; DT40 TDP1 CPT: 15µM*

How did CN1[C@@H]2CCC[C@H]1CC(NC(=O)c1nn(C)c3ccccc13)C2 (some centres undefined) do in these assays?
TDP1 cell noCPT: -10%; DT40 TDP1 CPT: -7%; IL1B secr inh: 6; HT1080 IDH1KD tx: 5%; HT1080NT lethal: 18%; ELG1 repair inh: 5%

What do the screens show for `Cc1ccc2nc(-c3cccc(Br)c3)c(Cc3ccccn3)n2c1`?
TDP1 cell noCPT: inconclusive; DT40 TDP1 CPT: 21µM*; IL1B secr inh: -9; HT1080 IDH1KD tx: inconclusive; HT1080NT lethal: -28%

How did Cc1ccc(NC(=O)Nc2c(C)n(C)n(-c3ccccc3)c2=O)c(Cl)c1 do in these assays?
TDP1 cell noCPT: 2%; DT40 TDP1 CPT: -2%

Results for O=C1CSC(=S)N1/N=C/c1ccc(O)c(O)c1O ?
TDP1 cell noCPT: inconclusive; DT40 TDP1 CPT: 26µM*; IL1B secr inh: 4; HT1080 IDH1KD tx: -22%; HT1080NT lethal: -16%; ELG1 repair inh: 23µM*

How did CC(NC(=O)Nc1ccc(Cl)c(Cl)c1)C(c1ccccc1)N1CCOCC1 (centres undefined) do in these assays?
TDP1 cell noCPT: inconclusive; DT40 TDP1 CPT: 26µM*; IL1B secr inh: -11; HT1080 IDH1KD tx: inconclusive; HT1080NT lethal: 23µM*; ELG1 repair inh: inconclusive

Results for c1ccc(CN2CCN(c3nc(-c4ccccn4)nc4ccccc34)CC2)cc1 ?
TDP1 cell noCPT: 2%; DT40 TDP1 CPT: -5%; IL1B secr inh: 10; HT1080 IDH1KD tx: -17%; HT1080NT lethal: 0%; ELG1 repair inh: 8.2µM*

Results for O=C(c1ccc2c(c1)N(Cc1ccc(Cl)cc1)C(=O)c1ccccc1S2=O)N1CCC(Cc2ccccc2)CC1 (centres undefined) ?
TDP1 cell noCPT: 9.2µM*; DT40 TDP1 CPT: 12µM*

How did COC(=O)c1ccc(O)cc1 do in these assays?
TDP1 cell noCPT: 3%; DT40 TDP1 CPT: 14%; IL1B secr inh: 9; HT1080 IDH1KD tx: inconclusive; HT1080NT lethal: 11%; ELG1 repair inh: 2%

How did O=S(=O)(c1ccc(N2CCN(S(=O)(=O)c3ccccc3)CC2)nc1)N1CCCC1 do in these assays?
TDP1 cell noCPT: -8%; DT40 TDP1 CPT: 8%; IL1B secr inh: -1; HT1080 IDH1KD tx: -5%; HT1080NT lethal: 3%; ELG1 repair inh: inconclusive

What do the screens show for `Cc1ccccc1OCCSc1nc(C)c(Cc2ccccc2)c(=O)[nH]1`?
TDP1 cell noCPT: -20%; DT40 TDP1 CPT: inconclusive

Results for Cc1cccc(OC(C)C(=O)Nc2nonc2-c2ccc(Br)cc2)c1C (centres undefined) ?
TDP1 cell noCPT: 16µM*; DT40 TDP1 CPT: 26µM*

Results for COC(=O)c1ccccc1NC(=O)CSc1nc2ccsc2c(=O)n1CCC(C)C ?
TDP1 cell noCPT: -2%; DT40 TDP1 CPT: 1%

How did O=C1NC[C@H](CC2CCCCC2)N(CCC23CC4CC(CC(C4)C2)C3)C1=O do in these assays?
TDP1 cell noCPT: -16%; DT40 TDP1 CPT: -8%; IL1B secr inh: -2; HT1080 IDH1KD tx: 22%; HT1080NT lethal: 1%

How did O=C1C=C(Nc2ccccc2O)c2ccccc2C1=O do in these assays?
TDP1 cell noCPT: 3.3µM*; DT40 TDP1 CPT: 3.7µM*; IL1B secr inh: -90*; HT1080 IDH1KD tx: inconclusive; HT1080NT lethal: inconclusive; ELG1 repair inh: inconclusive

Results for Cc1cccc(N2CCN(C(=O)C3CCCN(S(=O)(=O)c4ccc(Br)s4)C3)CC2)c1C (centres undefined) ?
TDP1 cell noCPT: 8.2µM*; DT40 TDP1 CPT: 9.2µM*
